Test results published in PubChem BioAssay (NCATS).
Results filed as inconclusive are left out. A call without a number means that no potency is given here. Activity calls are given as the source filed them. Unless noted, the call rests on the fitted dose curve; in most records, active means well fitted curve in the direction sought with a large enough effect; inconclusive means small, poorly fitted or top-dose-only effect, or another doubt; inactive means no such curve, though single readings can be large; an effect the other way counts as inactive or inconclusive.

Columns and labels:
[1] = Nrf2 qHTS screen for inhibitors: Validation (AID 493153; active means well fitted inhibition curve with a large enough effect in the main read-out, with a control signal flat, not every such curve was filed as active); settings: Potency: luciferase luminescence; viability change: measured here: cytotoxicity max response
Outline: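 A549 cells carrying ARE-firefly luciferase reporter, 5000 cells/well in 5% FBS OPTI-MEM, treated with compound over a concentration series for 18-24 h at 37 C. Luciferase luminescence gave Nrf2 activity; CellTiter-Fluor fluorescence gave viability.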

[2] = qHTS for Inhibitors of Cell Surface uPA Generation: Validation Assay (AID 493164)
Outline: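 RAW 264.7 cells (4000/well) were plated overnight, then exposed for 18 h at 37 C, 5% CO2 to compounds in a 7-point 1:5 titration (2.45 nM–38.3 uM final). Intracellular ATP was read by ATP-Lite luminescence.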

[3] = target: Peptidyl-prolyl cis-trans isomerase NIMA-interacting 1 (Homo sapiens) (UniProt Q13526); experiment: qHTS Validation Assay to Find Inhibitors of Pin1 (AID 504536; active means well fitted inhibition curve with a large enough effect in the polarisation, with a control signal flat, not every such curve was filed as active; the % refers to the polarisation)
Outline: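 Fluorescence polarization competition: compounds (titration) displace HiFluor-488-labeled Pin1-1b peptide from Pin1 (0.3 uM final) in pH 7.5 HEPES buffer with DTT, 10 min at room temperature; %Activity normalized to no-enzyme wells, curves fitted.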

[4] = target: Phosphoglycerate kinase, glycosomal (Trypanosoma brucei brucei) (UniProt P07378); experiment: qHTS Validation Assay to Find Inhibitors of Phosphoglycerate Kinase (AID 504547); further: potency means the concentration at half of the fitted maximal effect
Outline: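 Inhibition of the enzyme is judged by a Kinase-Glo Plus luminescent signal following a one-hour incubation at room temperature. Because 1,3-BPG is unstable, it is made in situ by GAPDH at 100nM final; no-PGK wells define the baseline.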

[5] = target: phosphoglycerate mutase (Leishmania major) (UniProt Q4Q090); experiment: qHTS Validation Assay to Find Inhibitors of Phosphoglycerate Mutase (AID 504548); settings: Potency: inhibition qHTS; further: series mostly up to about 58 µM
Outline: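 Lm PGAM 1.25nM final; 100 mM TEA pH 7.6, 5 mM MgCl2, 0.01% Tween-20; 45 min RT; Kinase-GloPlus, 10 min; end-point luminescence. Enzyme-free wells as negative controls.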

[6] = qHTS for Inhibitors of ATXN expression: Validation of Cytotoxic Assay (AID 588349); further: potency means the concentration at half of the fitted maximal effect
Outline: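 HEK293 cells treated with titrated compound for 72 hr at 37 degrees C; viability read as intracellular ATP by CellTiter Glo luminescence.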

[7] = qHTS for Inhibitors of ATXN expression: Validation (AID 588378); further: nearly all actives have a fitted effect of over 75% in size; further: potency means the concentration at half of the fitted maximal effect
Outline: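 Luciferase luminescence (Bright-Glo) from an ATXN2-FFLuc HEK293 line after 24 h compound exposure at 37 °C, preceded by a CellTiter-Fluor fluorescence viability read. Serial dilutions of a reference ATXN2 inhibitor and a luciferase inhibitor served as controls.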

[8] = target: Galactokinase (Homo sapiens) (UniProt P51570); experiment: qHTS Validation Assay for Inhibitors of Human Galactokinase (GALK) (AID 493189)
Outline: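 Inhibition was measured as remaining ATP, detected by luciferase luminescence after a 1 h room-temperature reaction. Final conditions: 5 nM GALK, 100 uM galactose, 35 uM ATP, pH 8.0 HEPES buffer.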

[9] = Validation screen for small molecules that induce DNA re-replication in SW480 colon adenocarcinoma cells (AID 504364)
Outline: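 SW480 cells (250/well) exposed 48 h at 37 C, 5% CO2, then Hoechst-stained 40 min. Nuclear DNA content imaged by fluorescence scanning (405 nm excitation, 500-530 nm emission); re-replication scored as increased nuclei with elevated intensity.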

[10] = target: DNA dC->dU-editing enzyme APOBEC-3G (Homo sapiens) (UniProt Q9HC16); experiment: qHTS for inhibitors of Vif-A3G interactions: Validation (AID 588379)
Outline: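 HeLa cells stably expressing Vif and A3G-eYFP, 700 cells/well, incubated overnight at 37 deg C, then exposed to compound overnight at 37 deg C. Inhibition of Vif-mediated degradation read as increased yellow fluorescence (Ex 488/Em 500-530) by laser-scanning cytometry.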

[11] = target: Ubiquitin carboxyl-terminal hydrolase 1 (Homo sapiens) (UniProt O94782); experiment: Inhibitors of USP1/UAF1: Pilot qHTS (AID 504865); further: nearly all actives have a fitted effect of over 35% in size; further: potency means the concentration at half of the fitted maximal effect
Outline: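 Deubiquitinase activity followed as kinetic rhodamine fluorescence release from 150 nM Ub-Rho. 1 nM USP1/UAF1 with compound, after 15 min room-temperature preincubation, in HEPES pH 7.8 buffer containing TCEP, EDTA, BSA and Tween-20.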

[12] = target: Androgen receptor (Homo sapiens) (UniProt P10275); experiment: qHTS assay for small molecule agonists of androgen receptor signaling (AID 588515; active means well fitted curve in the direction sought with a large enough effect in the signal ratio, with a control signal flat; the % refers to the signal ratio); settings: AR-UAS-bla HEK293, beta-lactamase ratio, agonist 16 h; stronger effect = higher value
Outline: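 EC50 and efficacy came from Hill fits of titrations (up to 92 uM) normalized to 30 nM R1881 as 100% and DMSO as 0%. Compound exposure was 16 h at 37 C on AR-UAS-bla HEK293 cells, with a 405/460/530 nm CCF4 fluorescence read.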

[13] = target: Glucocorticoid receptor (Homo sapiens) (UniProt P04150); experiment: qHTS assay for small molecule agonists of glucocorticoid receptor signaling (AID 588532; active means well fitted curve in the direction sought with a large enough effect in the signal ratio, with a control signal flat; the % refers to the signal ratio); settings: HeLa MMTV-bla, beta-lactamase ratio, agonist, 18 h; stronger effect = higher value; percent of dexamethasone control, DMSO zero
Outline: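 Quantitative HTS using CellSensor MMTV-bla HeLa cells in charcoal/dextran-treated serum; compounds tested up to 92 uM. After 18 h at 37 C, CCF4 dye reported reporter induction.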

DNA dC->dU-editing enzyme APOBEC-3G (Homo sapiens), sequence (Q9HC16 whole entry, looked up): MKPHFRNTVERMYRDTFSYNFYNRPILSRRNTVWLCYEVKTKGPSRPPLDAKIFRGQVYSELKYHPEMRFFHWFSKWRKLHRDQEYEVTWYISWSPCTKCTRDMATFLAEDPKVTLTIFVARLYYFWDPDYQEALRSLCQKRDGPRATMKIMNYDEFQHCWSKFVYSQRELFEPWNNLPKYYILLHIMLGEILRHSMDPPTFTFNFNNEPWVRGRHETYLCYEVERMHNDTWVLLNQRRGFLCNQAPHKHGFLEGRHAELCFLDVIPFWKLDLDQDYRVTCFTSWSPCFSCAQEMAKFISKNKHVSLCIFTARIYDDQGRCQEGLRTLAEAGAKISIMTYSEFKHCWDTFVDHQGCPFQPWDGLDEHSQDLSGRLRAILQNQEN
Ubiquitin carboxyl-terminal hydrolase 1 (Homo sapiens), sequence (O94782 whole entry, looked up): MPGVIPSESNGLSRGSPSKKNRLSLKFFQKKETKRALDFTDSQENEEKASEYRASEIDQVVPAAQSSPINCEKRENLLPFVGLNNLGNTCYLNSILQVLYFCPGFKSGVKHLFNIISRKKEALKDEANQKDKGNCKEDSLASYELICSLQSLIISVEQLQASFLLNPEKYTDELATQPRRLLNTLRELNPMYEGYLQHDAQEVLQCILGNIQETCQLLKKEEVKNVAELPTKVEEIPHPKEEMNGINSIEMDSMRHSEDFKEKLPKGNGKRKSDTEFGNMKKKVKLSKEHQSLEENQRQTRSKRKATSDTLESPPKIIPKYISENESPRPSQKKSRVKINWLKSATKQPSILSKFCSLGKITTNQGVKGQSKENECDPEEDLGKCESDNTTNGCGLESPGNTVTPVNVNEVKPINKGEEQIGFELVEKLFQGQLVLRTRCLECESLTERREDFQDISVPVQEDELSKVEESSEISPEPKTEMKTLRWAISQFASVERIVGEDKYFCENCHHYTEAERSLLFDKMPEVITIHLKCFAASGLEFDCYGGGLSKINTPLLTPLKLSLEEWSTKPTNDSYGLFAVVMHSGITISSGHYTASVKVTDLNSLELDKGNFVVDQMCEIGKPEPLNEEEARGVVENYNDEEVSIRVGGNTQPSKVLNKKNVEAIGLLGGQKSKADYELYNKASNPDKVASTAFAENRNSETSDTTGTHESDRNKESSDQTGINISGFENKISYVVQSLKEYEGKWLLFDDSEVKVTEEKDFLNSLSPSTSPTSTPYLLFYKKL
phosphoglycerate mutase (Leishmania major), sequence (Q4Q090 1-553): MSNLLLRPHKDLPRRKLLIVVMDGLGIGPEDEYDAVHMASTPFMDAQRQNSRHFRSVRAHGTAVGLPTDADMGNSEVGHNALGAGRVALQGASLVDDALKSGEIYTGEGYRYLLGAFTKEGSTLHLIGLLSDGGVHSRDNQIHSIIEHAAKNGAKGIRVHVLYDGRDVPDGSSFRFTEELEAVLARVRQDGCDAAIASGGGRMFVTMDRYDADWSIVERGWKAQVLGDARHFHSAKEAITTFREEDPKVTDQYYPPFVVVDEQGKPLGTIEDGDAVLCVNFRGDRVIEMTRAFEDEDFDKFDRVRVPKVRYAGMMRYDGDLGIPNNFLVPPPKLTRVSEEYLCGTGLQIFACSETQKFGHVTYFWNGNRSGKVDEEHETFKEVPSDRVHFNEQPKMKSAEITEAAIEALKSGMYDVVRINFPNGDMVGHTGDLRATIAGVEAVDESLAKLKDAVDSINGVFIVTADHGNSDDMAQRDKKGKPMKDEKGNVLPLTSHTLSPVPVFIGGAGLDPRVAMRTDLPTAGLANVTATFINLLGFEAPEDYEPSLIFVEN
Galactokinase (Homo sapiens), sequence (P51570 whole entry, looked up): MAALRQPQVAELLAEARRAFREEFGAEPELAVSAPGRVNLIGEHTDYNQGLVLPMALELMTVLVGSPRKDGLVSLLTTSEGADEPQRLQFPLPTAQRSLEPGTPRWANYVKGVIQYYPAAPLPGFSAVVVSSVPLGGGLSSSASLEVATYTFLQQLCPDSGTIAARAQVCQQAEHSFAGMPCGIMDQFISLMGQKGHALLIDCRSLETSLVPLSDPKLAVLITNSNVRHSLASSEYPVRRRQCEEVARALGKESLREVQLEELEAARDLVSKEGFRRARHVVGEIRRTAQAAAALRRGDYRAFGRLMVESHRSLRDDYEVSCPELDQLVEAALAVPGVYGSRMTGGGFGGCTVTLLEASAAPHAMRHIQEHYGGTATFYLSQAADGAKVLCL
Phosphoglycerate kinase, glycosomal (Trypanosoma brucei brucei), sequence (P07378 whole entry, looked up): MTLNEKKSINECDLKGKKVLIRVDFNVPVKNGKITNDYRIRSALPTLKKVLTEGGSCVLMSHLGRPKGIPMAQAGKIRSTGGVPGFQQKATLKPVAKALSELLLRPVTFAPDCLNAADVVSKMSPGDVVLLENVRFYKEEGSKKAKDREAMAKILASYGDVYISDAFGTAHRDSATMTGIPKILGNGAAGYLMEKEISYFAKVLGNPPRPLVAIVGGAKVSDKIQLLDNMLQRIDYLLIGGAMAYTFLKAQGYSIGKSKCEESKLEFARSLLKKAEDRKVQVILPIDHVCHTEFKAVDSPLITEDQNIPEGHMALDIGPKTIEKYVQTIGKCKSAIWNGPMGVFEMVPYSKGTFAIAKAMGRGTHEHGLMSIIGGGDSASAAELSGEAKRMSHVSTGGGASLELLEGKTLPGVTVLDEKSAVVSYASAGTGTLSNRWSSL
Peptidyl-prolyl cis-trans isomerase NIMA-interacting 1 (Homo sapiens), sequence (Q13526 whole entry, looked up): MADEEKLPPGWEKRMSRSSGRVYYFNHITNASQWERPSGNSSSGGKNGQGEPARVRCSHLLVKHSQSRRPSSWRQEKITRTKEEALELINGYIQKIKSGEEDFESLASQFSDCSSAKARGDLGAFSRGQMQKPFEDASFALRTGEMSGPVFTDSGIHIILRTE
Androgen receptor (Homo sapiens), sequence (P10275 whole entry, looked up): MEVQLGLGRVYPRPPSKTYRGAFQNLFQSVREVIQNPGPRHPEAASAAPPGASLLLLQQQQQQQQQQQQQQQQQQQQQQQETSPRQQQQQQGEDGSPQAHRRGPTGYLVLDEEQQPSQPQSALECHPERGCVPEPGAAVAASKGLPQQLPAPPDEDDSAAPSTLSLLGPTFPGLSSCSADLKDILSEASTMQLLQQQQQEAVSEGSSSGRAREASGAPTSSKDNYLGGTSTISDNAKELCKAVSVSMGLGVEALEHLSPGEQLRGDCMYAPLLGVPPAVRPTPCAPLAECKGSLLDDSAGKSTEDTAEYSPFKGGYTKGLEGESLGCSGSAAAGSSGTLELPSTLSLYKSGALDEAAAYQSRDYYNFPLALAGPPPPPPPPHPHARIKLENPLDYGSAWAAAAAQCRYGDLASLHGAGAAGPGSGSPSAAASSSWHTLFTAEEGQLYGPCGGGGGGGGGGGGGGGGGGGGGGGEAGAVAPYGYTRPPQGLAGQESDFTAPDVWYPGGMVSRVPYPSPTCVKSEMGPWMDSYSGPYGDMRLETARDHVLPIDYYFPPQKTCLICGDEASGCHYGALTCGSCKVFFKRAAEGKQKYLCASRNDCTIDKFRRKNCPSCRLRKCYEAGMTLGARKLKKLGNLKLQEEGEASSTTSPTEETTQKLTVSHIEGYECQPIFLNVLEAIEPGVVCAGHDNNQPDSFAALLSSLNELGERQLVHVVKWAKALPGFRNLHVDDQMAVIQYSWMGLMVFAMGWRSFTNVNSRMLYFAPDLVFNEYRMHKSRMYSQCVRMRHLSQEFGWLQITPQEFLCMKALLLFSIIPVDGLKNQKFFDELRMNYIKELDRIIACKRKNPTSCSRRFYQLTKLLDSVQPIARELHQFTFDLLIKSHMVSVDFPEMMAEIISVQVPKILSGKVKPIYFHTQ
Glucocorticoid receptor (Homo sapiens), sequence (P04150 whole entry, looked up): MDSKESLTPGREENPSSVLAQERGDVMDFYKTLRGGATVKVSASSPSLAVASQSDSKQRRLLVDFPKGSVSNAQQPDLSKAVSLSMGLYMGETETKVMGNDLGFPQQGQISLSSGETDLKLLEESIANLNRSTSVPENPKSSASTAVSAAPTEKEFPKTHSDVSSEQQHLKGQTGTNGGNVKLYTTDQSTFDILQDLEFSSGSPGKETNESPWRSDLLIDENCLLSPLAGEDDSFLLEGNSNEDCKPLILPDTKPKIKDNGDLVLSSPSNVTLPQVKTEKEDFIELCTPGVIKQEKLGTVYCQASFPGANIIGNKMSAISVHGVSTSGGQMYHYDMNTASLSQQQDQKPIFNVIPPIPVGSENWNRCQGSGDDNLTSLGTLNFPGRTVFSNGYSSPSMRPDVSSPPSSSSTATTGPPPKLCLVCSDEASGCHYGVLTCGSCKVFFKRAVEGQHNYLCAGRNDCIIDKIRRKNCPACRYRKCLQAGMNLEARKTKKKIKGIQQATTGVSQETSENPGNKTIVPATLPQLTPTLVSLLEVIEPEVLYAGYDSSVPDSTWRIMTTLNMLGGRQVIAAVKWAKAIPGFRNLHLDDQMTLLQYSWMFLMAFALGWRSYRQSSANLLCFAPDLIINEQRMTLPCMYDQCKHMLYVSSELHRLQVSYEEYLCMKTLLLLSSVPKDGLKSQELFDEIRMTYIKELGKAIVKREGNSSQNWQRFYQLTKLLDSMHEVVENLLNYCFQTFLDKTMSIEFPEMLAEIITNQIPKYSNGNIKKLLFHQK

Row | SMILES | Potency [1] | viability change [1] [%] | outcome [2] | Potency [3] | Potency [4] | Potency [5] | Potency [6] | Potency [7] | Potency [8] | Potency [9] | Potency [10] | Potency [11] | activation [12] | activation [13]
1 | N[C@H](C(=O)O)[C@H](Cc1ccccc1)C(=O)O | inactive | -3.91 | inactive | inactive | inactive | inactive | inactive | inactive |  |  |  |  |  | 
2 | C=CCN1CCc2c(cc(O)c(O)c2Br)[C@@H](c2ccccc2)C1 | inactive | -6.77 | inactive | inactive | inactive | inactive | inactive |  | inactive |  |  |  |  | 
3 | Cc1nc(N=Nc2ccc(S(=O)(=O)O)cc2S(=O)(=O)O)c(COP(=O)(O)O)c(C=O)c1O | inactive | -3.73 | inactive |  | inactive | inactive | inactive | inactive | inactive | inactive | inactive |  |  | 
4 | CC(=O)O[C@H]1Cc2ccccc2N(C(N)=O)c2ccccc21 | inactive | -3.02 | inactive | inactive | inactive | inactive | inactive | inactive |  |  |  | inactive |  | 
5 | C[C@](Cc1ccc(O)c(O)c1)(NN)C(=O)O | inactive | -1.27 | inactive | inactive | inactive | inactive | inactive | inactive |  |  |  | inactive |  | 
6 | O[Si](CCCN1CCCCC1)(c1ccc(F)cc1)C1CCCCC1 (configuration not stated) | inactive | -4.41 | inactive |  | inactive | inactive |  |  | inactive |  |  | inactive |  | 
7 | C[C@]12C=CC(=O)C=C1CC[C@@H]1C2=CC[C@]2(C)[C@@H](C(=O)CN3CCN(c4cc(N5CCCC5)nc(N5CCCC5)n4)CC3)CC[C@@H]12 | inactive | -17.1 | inactive | inactive | inactive | inactive | inactive | inactive |  |  |  |  |  | 
8 | CN1C2CCC1CC(OC(c1ccccc1)c1ccccc1)C2 (configuration not stated) | inactive | -14.9 | inactive |  |  | inactive | inactive |  | inactive | inactive |  | inactive |  | 
9 | C[C@H](NC(=O)/C(C#N)=C/c1ccc(O)c(O)c1)c1ccccc1 | inactive | -7.12 | inactive | inactive | inactive | inactive |  |  | inactive |  |  | inactive |  | 
10 | CCCCCCC/C=C\CCCCCCCCC(=O)O | inactive | 3.91 | inactive |  |  | inactive | inactive | inactive | inactive | inactive |  | 39.8 µM (active) |  | 
11 | Nc1nc2c(cnn2CCc2ccccc2)c2nc(-c3ccco3)nn12 | inactive | -1.96 | inactive | inactive | inactive | inactive | inactive | inactive |  |  |  | inactive |  | 
12 | O=c1onc2cnc3ccccc3n12 | inactive | -4.79 | inactive |  | inactive | inactive | inactive | inactive | inactive |  |  | inactive |  | 
13 | Nc1ncnc2c1nc(Br)n2C1OC2COP(=O)(O)O[C@@H]2C1O (some centres not stated) | inactive | 1.09 | inactive | inactive | inactive | inactive | inactive | inactive |  |  |  | inactive |  | 
14 | COc1ccc(CCn2nnnc2C2(c3ccc(C)cc3)CC2)cc1 | inactive | 2.86 | inactive | inactive | inactive | inactive | inactive | inactive |  |  |  |  |  | 
15 | Cc1cc(Cn2cnc3c2C[C@@H](C(=O)O)N(C(=O)C(c2ccccc2)c2ccccc2)C3)ccc1N | inactive | 6.54 | inactive | inactive | inactive | inactive | inactive | inactive |  |  |  | inactive |  | 
16 | N[C@@H](Cc1ccc(O)c(I)c1)C(=O)O | inactive | -2.22 | inactive |  |  | inactive | inactive |  | inactive | inactive |  |  |  | 
17 | CC[C@@H]1Cc2cc(O)ccc2C2=C1c1ccc(O)cc1C[C@H]2CC | inactive | 1.92 | inactive | inactive | inactive | inactive | 22.4 µM (active) | 15.8 µM (active) | inactive |  |  | inactive | -13.9% (inactive) | -4.83% (inactive)
18 | OC[C@H]1O[C@H](n2cnc3c(N[C@H]4CCC[C@@H]4O)ncnc32)[C@H](O)[C@@H]1O | inactive | 2.15 | inactive | inactive | inactive | inactive | inactive | inactive |  |  |  | inactive |  | 
19 | NC[C@@H]1O[C@H](c2ccccc2)Cc2c1ccc(O)c2O | inactive | -1.5 | inactive | inactive | inactive | inactive | inactive |  |  |  | inactive | inactive |  | 
20 | CC(=O)SC1CC2=CC(=O)CC[C@]2(C)C2CC[C@@]3(C)C(CC[C@@]34CCC(=O)O4)C12 (some centres not stated) | inactive | -9.73 | inactive | inactive | inactive | inactive | inactive |  |  |  |  |  |  | 
21 | Oc1cc(O)c2c(c1)O[C@H](c1ccc(O)c(O)c1)[C@@H](O)C2 | inactive | 1.23 | inactive |  | inactive | inactive | inactive | inactive | inactive | inactive | inactive |  |  | 
22 | Cc1nc2n(c(=O)c1CCN1CCC(c3noc4cc(F)ccc34)CC1)CCCC2O (configuration not stated) | inactive | 3.12 | inactive | inactive | inactive | inactive | inactive | inactive |  |  |  | inactive |  | 
23 | O=c1cc(O)cc(/C=C/c2ccc(O)c(O)c2)o1 | inactive | -8.55 |  |  | 1.69 µM (active) | inactive | inactive | inactive | inactive | inactive |  | inactive |  | 
24 | CCCCCCC(=O)OC1CC(C)(C)NC(C)(C)C1 | inactive | 2.37 | inactive |  | inactive | inactive | inactive | inactive |  |  |  | inactive |  | 
25 | COc1ccc(-c2ccc(N)[n+](CCCC(=O)O)n2)cc1 | inactive | 1.33 |  |  | inactive | inactive | inactive | inactive | inactive | inactive |  | inactive |  | 
